# ± gives the standard deviation of the averaged measurements.
# What was measured:
# Details in all cases: concentration: 10 µM; 24 h
# HCC1569 [1] = experiment: cell number relative to DMSO (% of DMSO); higher = more cells (less growth inhibition / toxicity)
# Method in brief: (§1)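 HCC1569 and TDF cells (800 per well, 384-well plates, RPMI with 10% FBS) were treated with compounds at 10 µM for 24 h at 37 °C, in triplicate. Cells were fixed in 3.7% formaldehyde and stained with a rabbit anti-H1.0 antibody, an AlexaFluor 647 secondary and DAPI; six fields per well were imaged at ×10. H1.0 nuclear intensity or cell number is expressed as percent of the plate DMSO control, taking the median of replicates. HCC1569 values were smoothed for positional effects.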
# TDF [2] = experiment: as above
# Method in brief: as §1
# TDF [3] = experiment: H1.0 immunofluorescence intensity relative to DMSO (% of DMSO); higher = stronger H1.0 induction, active = 120 or more
# Method in brief: as §1
# HCC1569 [4] = experiment: H1.0 immunofluorescence intensity relative to DMSO (% of DMSO); higher = stronger H1.0 induction, active = 140 or more
# Method in brief: as §1
# 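For H1.0 immunofluorescence intensity relative to DMSO in this document: TDF is a line of transformed human dermal fibroblasts of mesenchymal origin.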
# 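For cell number relative to DMSO in this document: TDF denotes transformed human dermal fibroblasts of mesenchymal origin.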
structure (smiles),measurement,setting,value
"CNC1CC2OC(C)(C1OC)n1c3ccccc3c3c4c(c5c6ccccc6n2c5c31)C(=O)NC4 (configuration not stated) [Staurosporine, Streptomyces sp.]",cell number,HCC1569 [1],56.3 ± 58
same,cell number,TDF [2],47.9 ± 67
same,H1.0 immunofluorescence intensity,TDF [3],149 (active)
same,H1.0 immunofluorescence intensity,HCC1569 [4],84.1 (inactive)
Cl.OC1CCCCC1N1CCC(c2ccccc2)CC1 (configuration not stated) [Vesamicol hydrochloride],cell number,HCC1569 [1],99
same,cell number,TDF [2],104
same,H1.0 immunofluorescence intensity,TDF [3],94.2 (inactive)
same,H1.0 immunofluorescence intensity,HCC1569 [4],106 (inactive)
CN[C@@H]1Cc2cccc3[nH]c(=O)n(c23)C1.O=C(O)C=CC(=O)O,cell number,HCC1569 [1],101
same,cell number,TDF [2],105
same,H1.0 immunofluorescence intensity,TDF [3],92.5 (inactive)
same,H1.0 immunofluorescence intensity,HCC1569 [4],89.2 (inactive)
CCN(CCCl)Cc1ccccc1Br.Cl [DSP-4 hydrochloride],cell number,HCC1569 [1],98.7
same,cell number,TDF [2],103
same,H1.0 immunofluorescence intensity,TDF [3],92.8 (inactive)
same,H1.0 immunofluorescence intensity,HCC1569 [4],92.4 (inactive)
C=C1C(C)C2C(Cc3ccccc3)NC(=O)C23OC(=O)C=CC(O)CCCC(C)CC=CC3C1O (configuration not stated) [Cytochalasin B],cell number,HCC1569 [1],95.1
same,cell number,TDF [2],63.7
same,H1.0 immunofluorescence intensity,TDF [3],125 (active)
same,H1.0 immunofluorescence intensity,HCC1569 [4],110 (inactive)
Cl.NCCc1c[nH]c2ccccc12 [Tryptamine hydrochloride],cell number,HCC1569 [1],99.1
same,cell number,TDF [2],98.5
same,H1.0 immunofluorescence intensity,TDF [3],95.5 (inactive)
same,H1.0 immunofluorescence intensity,HCC1569 [4],97.2 (inactive)
Br.COC(=O)C1=CCCN(C)C1 [Arecoline hydrobromide],cell number,HCC1569 [1],101
same,cell number,TDF [2],102
same,H1.0 immunofluorescence intensity,TDF [3],93.3 (inactive)
same,H1.0 immunofluorescence intensity,HCC1569 [4],86.6 (inactive)
CC(CCc1ccccc1)NC(C)C(O)c1ccc(O)cc1.Cl (configuration not stated) [Nylidrin hydrochloride],cell number,HCC1569 [1],102
same,cell number,TDF [2],109
same,H1.0 immunofluorescence intensity,TDF [3],92.4 (inactive)
same,H1.0 immunofluorescence intensity,HCC1569 [4],96.5 (inactive)
NC(Cc1ccc(N(CCCl)CCCl)cc1)C(=O)O (configuration not stated) [Melphalan],cell number,HCC1569 [1],86.3 ± 3.1
same,cell number,TDF [2],69.2 ± 5.8
same,H1.0 immunofluorescence intensity,TDF [3],104 (inactive)
same,H1.0 immunofluorescence intensity,HCC1569 [4],96.1 (inactive)
CCC1CN2CCc3cc(OC)c(OC)cc3C2CC1CC1NCCc2cc(OC)c(OC)cc21.Cl.Cl (configuration not stated),cell number,HCC1569 [1],60
same,cell number,TDF [2],27
same,H1.0 immunofluorescence intensity,TDF [3],120 (inactive)
same,H1.0 immunofluorescence intensity,HCC1569 [4],100 (inactive)
"Cl.Clc1ccc(N2CCN(Cc3c[nH]c4ncccc34)CC2)cc1 [L-745,870 hydrochloride]",cell number,HCC1569 [1],99.5
same,cell number,TDF [2],90.2
same,H1.0 immunofluorescence intensity,TDF [3],115 (inactive)
same,H1.0 immunofluorescence intensity,HCC1569 [4],102 (inactive)
Br.CN1C2CC(OC(=O)C(CO)c3ccccc3)CC1C(O)C2 (configuration not stated) [Anisodamine],cell number,HCC1569 [1],104
same,cell number,TDF [2],102
same,H1.0 immunofluorescence intensity,TDF [3],101 (inactive)
same,H1.0 immunofluorescence intensity,HCC1569 [4],94.6 (inactive)
CCN(CC)C(=O)NC1C=C2c3cccc4[nH]cc(c34)CC2N(C)C1 (stereo not drawn) [S-(-)-Lisuride],cell number,HCC1569 [1],101
same,cell number,TDF [2],105
same,H1.0 immunofluorescence intensity,TDF [3],95.5 (inactive)
same,H1.0 immunofluorescence intensity,HCC1569 [4],93.6 (inactive)

# Source: the supplement of paper PMC7156485
